A selection: hits, their analogues and other compounds. The true share with any hit is near 2.4%.
D2 PAM-1: potentiates the human D2 dopamine receptor allosterically; potentiation, % (test concentration not listed); 0.23% of 360,000 active; DiscoveRx D2 beta-arrestin cells, luminescence, 90 min; 100% = 57 uM dopamine signal; P14416; AID 624464; in the data active = potentiation above about 50%; inconclusive = mostly about 30% to 49%
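PathHunter D2 cells, attached overnight at 37 deg C, received compound in DMSO plus dopamine at EC20 (50 nM final) for 90 min at 37 deg C. Beta-arrestin recruitment was read as luminescence after 1 h with detection reagent at ambient temperature.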
D2 antag: antagonizes the human D2 dopamine receptor | AID 485344 | inhibition, % at 10 µM | 2% of 340,000 active | HEK293 TREx D2 cells, calcium flux, dopamine EC80; in the data active = inhibition above about 30%; inactive = below that, where a call was filed; also: 0% is about no effect
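Overnight-induced (tetracycline, 30 C) HEK293 T-REx cells carrying force-coupled D2 receive a no-wash calcium dye, then compound, then EC80 dopamine at 180 s; signals are read kinetically throughout.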
D2 ag-1: D2 dopamine receptor (human) agonism; P14416; HEK293 T-REx D2 cells, calcium flux agonist mode; activation, % at 2 µM; 0.53% of 340,000 active;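 active = activation over 3 SD above normal in the single-dose calcium agonist read, cut at about 30% in these data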; also: 0% is about no effect
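Tetracycline-induced HEK293 Trex cells with D2 receptor force-coupled to calcium signaling, plated overnight at 30 C and loaded with no-wash calcium dye. Calcium flux read kinetically for 180 s after compound addition; responses flag agonists.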
D2 ag-2: human D2 receptor agonism in beta-arrestin assay | P14416 | DiscoveRx PathHunter D2 beta-arrestin, luminescence, 90 min; 100% = 57 uM dopamine signal | activation, % (test concentration not listed) | 0.084% of 360,000 active | AID 624465; in the data active = activation above about 40%; inconclusive = between about 15% and that limit
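Agonist mode: compounds alone added to overnight-plated D2 PathHunter cells for 90 min at 37 C, with 57 uM final dopamine (EC100) defining full response. Beta-arrestin recruitment detected by chemiluminescent reagent, read after 1 h at ambient temperature.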
D2 PAM-2: positive allosteric modulators of human D2 dopamine receptor; AID 485347; 0.34% of 340,000 active; potentiation, % at 10 µM; HEK293 T-REx D2, calcium flux, EC20 dopamine potentiation;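 active = potentiation over 3 SD above the plate norm, cut at about 30% in these data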; also: 0% is about no effect
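Tetracycline-induced Hek293 Trex D2 cells, force-coupled to calcium, loaded with no-wash calcium dye. Compound added with 180 s kinetic read for agonism, then EC20 dopamine and a further 180 s read for potentiation.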
D3 arrestin ag: activates human D3 dopamine receptor beta-arrestin recruitment | shares compounds with D2 ag-1 | DiscoveRx D3 beta-arrestin cells, luminescence, 90 min | Potency, µM (top dose mostly 76.9 µM), without a hit: top-dose activation, usual class: activators | 4% of 2,300 active | AID 720506;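 also: potency is read from the fitted curve at half-maximal effect; 100% = dopamine control response; nearly all actives have a fitted effect of over 70% in size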
Target sequence (P35462 whole entry, looked up): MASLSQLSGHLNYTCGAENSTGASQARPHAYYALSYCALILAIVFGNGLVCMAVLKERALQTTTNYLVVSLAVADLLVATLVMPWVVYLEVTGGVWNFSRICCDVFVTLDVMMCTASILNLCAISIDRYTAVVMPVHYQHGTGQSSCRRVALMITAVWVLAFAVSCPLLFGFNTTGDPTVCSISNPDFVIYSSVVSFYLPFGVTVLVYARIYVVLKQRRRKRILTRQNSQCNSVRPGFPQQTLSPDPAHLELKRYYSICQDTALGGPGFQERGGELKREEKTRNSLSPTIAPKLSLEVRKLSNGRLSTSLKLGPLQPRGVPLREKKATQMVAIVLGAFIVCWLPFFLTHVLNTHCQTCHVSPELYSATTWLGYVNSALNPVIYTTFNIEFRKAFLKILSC
D2 ag-3: activates human D2 dopamine receptor in D3 counterscreen; shares compounds with D2 ag-1; DiscoveRx PathHunter D2 beta-arrestin, luminescence, 90 min; response scale: percent relative to full dopamine signal; Potency, µM (doses to about 76.9 µM), for the others: at the highest dose activation, usual class: activators; 5.9% of 2,300 active; AID 720507; also: potency is read from the fitted curve at half-maximal effect; % of control where 0% means no effect; nearly all actives have a fitted effect of over 70% in size
* marks the source's active call; other numbers are inactive results; ? = inconclusive; nt = not tested or not shown; ! = not confirmed by another sample. Unless noted, calls follow the shape of the dose curve; as a rule, active = well fitted activation curve with a large enough effect; inconclusive = small, poorly fitted or top-dose-only effect; inactive = flat fitted curve, though single readings scatter.

SMILES	D2 PAM-1	D2 antag	D2 ag-1	D2 ag-2	D2 PAM-2	D3 arrestin ag	D2 ag-3
COc1ccc(C(=O)C2CCN(C(=O)c3ccco3)CC2)cc1	0	-13	0	-3	5	nt	nt
CCOC(=O)N1CCN(Cc2ccc3c(c2)OCO3)CC1	?	81*	86*	53*	-31	13%	5µM*
CC(C)CC(=O)N1CCN(Cc2ccc3c(c2)OCO3)CC1	10	29	80*	?	-24	-11%	?
CN1CCN(CCCNC(=O)c2cn(C)c3ccc(S(=O)(=O)N(C)C)cc3c2=O)CC1	-4	-12	1	-1	8	nt	nt
COc1ccc(NC(=O)c2cc3ccccc3o2)c(OC)c1	nt	nt	nt	nt	-11	nt	nt
Cn1ccc2cc(S(=O)(=O)N3CCCN(C(=O)Nc4ccc(Br)cc4)CC3)ccc21	nt	nt	0	nt	-7	nt	nt
CCOc1ccc(NS(=O)(=O)c2ccc(C(=O)NCC(c3ccc(OC)cc3)N3CCCC3)cc2)cc1 (configuration not stated)	-19	3	0	-6	-11	nt	nt
CCCSCCCNC(=O)Cn1nc(CC)n2c(cc3c(OC)cccc32)c1=O	-7	-11	40*	-2	-9	15%	2%
COc1ccc(-n2c(=O)c3c4c(sc3n(Cc3ccccc3)c2=O)CN(C(C)=O)CC4)cc1OC	nt	nt	0	nt	3	nt	nt
CCC(=O)c1ccc(OCC(O)CN2CCN(c3ccccn3)CC2)cc1 (configuration not stated)	26	74*	80*	60*	-27	0.89µM*	2µM*
O=C(CCNS(=O)(=O)c1ccc(Br)cc1)NC1CCN(Cc2ccccc2)CC1	-43	nt	nt	-2	nt	nt	nt
COc1ccccc1N(C)S(=O)(=O)c1ccc(Cl)c(C(=O)NC2=NCCS2)c1	-4	-2	-8	1	-7	nt	nt
COc1ccc(-c2cc(C#N)nc(Cl)n2)cc1	-4	26	3	-2	5	-15%	-3%
COC(=O)c1ccc(NC(=O)CN2CCN(c3ccccc3)CC2)cc1	13	95*	71*	?	-22	-3%	?
O=C(COc1ccc(F)cc1Br)NCCCN1CCCC1=O	-2	nt	nt	-2	nt	nt	nt
COC(=O)C1CCN(Cc2cc(=O)oc3cc(OC)ccc23)CC1	-1	0	56*	10	-13	?	?
COc1ccc(C2CC(O)(c3ccccc3)Oc3cc(OC)cc(OC)c32)cc1 (configuration not stated)	2	4	0	5	10	19%	4%
Cc1cc(NC(=O)C(=O)NCCN2CCN(C(=O)c3cccs3)CC2)ccc1Br	-21	27	22	0	-10	28%	6%
Cc1cccc(NC(=O)Nc2nnc(N3CCCC3)s2)c1	nt	nt	5	nt	0	nt	nt
COc1ccccc1NC(=O)c1sc2ncn(Cc3ccccc3Cl)c(=O)c2c1C	nt	nt	0	nt	-7	nt	nt
COc1ccc(N=Cc2c(O)ccc3ccccc23)cc1	-4	-3	2	2	26	nt	nt
c1ccc(N2CCN(Cc3cn4ccccc4n3)CC2)cc1	-16	37*	70*	2	-18	-9%	7%
COc1ccc(CC(C)N2CCN(c3ccccc3)CC2)cc1OC (configuration not stated)	2	66*	65*	?	-13	5%	?
O=C(O)/C(=C\c1cccc(O)c1)c1ccc(S(=O)(=O)N2CCCC2)s1	6	42*	25	0	-5	-5%	8%
CC(=O)CCc1ccc(OCC(O)CNCCOc2ccc(C)cc2)cc1 (configuration not stated)	-7	61*	66*	6	-26	?	?
SMILES	D2 PAM-1	D2 antag	D2 ag-1	D2 ag-2	D2 PAM-2	D3 arrestin ag	D2 ag-3
C/C=C(\C)CN1CCN(c2ccccc2F)CC1	-9	65*	38*	11	-11	3%	19%
Cc1ccc2c(c1)N(C(C)C(=O)NCc1ccc3c(c1)OCO3)C(=O)CO2 (configuration not stated)	-3	16	0	5	-7	-1%	-1%
O=C(CN1CCN(C(=O)c2ccco2)CC1)Nc1ccc2c(c1)OCCO2	11	54*	61*	?	-18	25%	24%
O=C(CN1CCN(c2ccccn2)CC1)Nc1ccc(OCc2ccccc2)cc1	?	57*	13	41*	9	-5%	?
COc1ccc(CCNC(=O)COC(=O)c2cccs2)cc1OC	2	7	-1	6	14	nt	nt
Clc1nnc(NN=C2CCCC2)c2ccccc12	0	2	61*	-4	-20	-4%	-7%
COC(=O)c1c(-c2ccc(Cl)cc2)noc1N1CCN(c2cccc(C(F)(F)F)c2)CC1	nt	nt	0	nt	12	nt	nt
FC(F)(F)c1cccc(N2CCN(c3ncnc4c3nc3n4CCCC3)CC2)c1	nt	nt	-2	nt	1	nt	nt
Cc1ccc(S(=O)(=O)NCCC(=O)NCc2cccnc2)cc1	4	nt	nt	6	nt	nt	nt
Cc1ccccc1OCCOCCN1CCCCCC1	-20	nt	nt	0	-27	nt	nt
O=C(c1cccs1)N1CCN(Cc2cccc([N+](=O)[O-])c2)CC1	-7	38*	71*	-1	-16	24%	?
O=C(CN1CCN(c2ccccc2F)CC1)c1ccc2cc[nH]c2c1	-14	29	28	-4	-25	9%	12%
N#Cc1ccc(S(=O)(=O)N2CCC(C(=O)N3CCN(Cc4ccc5c(c4)OCO5)CC3)CC2)cc1	3	43*	35*	?	-12	2%	?
